Screens (PubChem)
Beta cell apopt: blocks beta cell apoptosis; INS-1E cytokine-induced death, ATP luminescence, 48 h; percent of positive-control rescue, neutral wells zero; protection from apoptosis, % (concentration not given with the values); 0.8% of 300,000 active;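 active = Every replicate reaches about 75%, or at least half do and their mean reaches it too, limit read from the data; inconclusive = At least half of replicates reach the limit but their mean does not; inactive = Under half of replicates reach the limit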;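 also: 0% = cytokine-treated negative control wells and 100% = positive control rescue; higher means more ATP so stronger rescue from cytokine killing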
aSyn UTR inh: MLPCN primary screen, SNCA 5' untranslated region | alpha-synuclein 5'UTR reporter, inhibitor activity | inhibition, % (tested at 7.5 µM) | 0.82% of 300,000 active | AID 1813; in the data active = inhibition above about 60%; inconclusive = no clear call, values can overlap the other calls;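 also: H4 neuroglioblastoma cells stably carrying SNCA 5'UTR luciferase fusion; 0% = DMSO wells and 100% = positive control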
Mdm2 MdmX PPI: disrupts the human Mdm2-MdmX interaction; O15151+Q00987; SaOS-2 split-luciferase Mdm2/MdmX complementation, luminescence; inhibition, % at 8 µM; 3% of 330,000 active; AID 485346;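 active = inhibition of at least 50% at 8 µM in the primary screen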
A1 inh: inhibitors of the anti-apoptotic protein A1, read as caspase activation; 0.066% of 330,000 active; caspase activation, % (concentration not given with the values); MEF A1-2A-BIM cells, Caspase-Glo 3/7 luminescence, 3 h; percent of clofoctol response, vehicle zero; AID 2462;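 active = over half of replicate activation scores above 10%, or exactly half above 10 with the replicate mean above 10; inconclusive = replicate mean below 10 yet half the replicates above 10; inactive = over half of replicates below 10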
CSC inhib: blocks cancer stem cells; cancer stem cell-like cells viability, luminescence; inhibition, % at 7.5 µM; 1.1% of 300,000 active; in the data active = inhibition above about 75%; inconclusive = no clear call, values can overlap the other calls; tested in HMLE shEcad cells
Mdm2-MdmX conf: human Mdm2/MdmX binding inhibition, confirmed; shares compounds with Mdm2 MdmX PPI; luminescent assay; inhibition, % at 8 µM; 55% of 10,000 active; AID 489028; in the data active = inhibition above about 40%
FLuc counter: inhibits full-length luciferase, flagging false Mdm2/MdmX hits; AID 504607; inhibition, % at 8 µM; shares compounds with Mdm2 MdmX PPI; SaOS-2 full-length luciferase counterscreen, luminescence; 77% of 6,200 active;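 active = mean inhibition at 8 µM reaching about 37%, which flags the compound as non-specific, limit read from the data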;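 also: p53-null SaOS-2 cells with luciferase driven by a doxycycline-inducible promoter; compound on cells about two nights before reading with doxycycline added after day one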
Numbers without * were called inactive; u = inconclusive; x = no result shown. An excerpt weighted towards active compounds, which were near 4.1% of everything screened.

SMILES	Beta cell apopt	aSyn UTR inh	Mdm2 MdmX PPI	A1 inh	CSC inhib	Mdm2-MdmX conf	FLuc counter
COc1ccc(NS(=O)(=O)c2cccs2)cc1S(=O)(=O)N1CCOCC1	-1	2	18	0	-14	x	x
Cc1coc2c1C(=O)C(=O)c1c-2ccc2c1CCCC2(C)C	0	63*	53*	0	-2	6	x
CCCn1c(=O)c2[nH]c(-c3ccc(OCC(=O)Nc4ccc(C#N)cc4)cc3)nc2n(CCC)c1=O	2	x	53*	-2	4	22	x
Cc1cc(=O)oc2cc(OCC(=O)c3ccc4c(c3)NC(=O)CO4)ccc12	1	7	65*	0	-8	54*	109*
Nc1nc(-c2cc(O)ccc2[N+](=O)[O-])cc(-c2ccccc2)c1[N+](=O)[O-]	63	-120	65*	-1	13	57*	54*
Cc1cc(Sc2ncnc(N)c2[N+](=O)[O-])ncn1	-41	-46	93*	4	37	-1	x
C#Cc1cccc(C(=O)N2CCCC(C(=O)c3ccc(OC)cc3C)C2)c1 (centres undefined)	0	-2	20	0	-1	x	x
Cc1cc(NCCCN2CCOCC2)n2ncc(-c3ccc(Cl)cc3)c2n1	-4	-58	65*	0	60	62*	69*
N#C/C(=N\Nc1ccc(Cl)c(Cl)c1)C(=O)C1CC1	52	-97	58*	-7	70	72*	47*
CCOc1cc(/C=N/NC(N)=O)cc(Br)c1OCc1ccccc1F	2	3	3	1	5	x	x
CCN(Cc1ccccc1)c1ccc(/C=N/N=C(N)N)cc1	x	94*	98*	0	102*	100*	58*
CCN(Cc1ccccc1)S(=O)(=O)c1ccc(C(=O)N(CCCN(C)C)c2nc3c(C)c(C)ccc3s2)cc1	x	-45	97*	0	-3	46*	49*
CCC(=O)N/N=C/c1ccc(OS(=O)(=O)c2ccccc2)cc1	-1	1	14	0	-14	x	x
COc1ccccc1NC(=O)c1ccccc1NS(=O)(=O)c1cccs1	15	8	28	-1	-7	x	x
Cc1cc(Br)ccc1NC(=O)CN1CCN(c2ccccn2)CC1	1	-3	9	0	-10	x	x
CC(=O)Nc1nc(-c2ccc3c(c2)CCN3C(=O)C2CC2)c(C)s1	9	-255	95*	0	x	93*	51*
Cc1cc(NC(=O)c2sccc2C)n(-c2nc3ccccc3[nH]2)n1	x	26	59*	0	-1	26	x
O=[N+]([O-])c1cc(Oc2cccnc2)cc([N+](=O)[O-])c1	24	13	-22	1	x	x	x
COc1cc(/C=C/C(=O)O)ccc1OS(=O)(=O)c1ccc(C)cc1	-5	4	26	0	-8	x	x
CN(CC(=O)Nc1ccc(F)cc1)C(=O)Cn1cnc2ccc([N+](=O)[O-])cc2c1=O	-3	x	11	0	-5	x	x
CCOC(=O)c1sc(NC(=O)c2c(C)nn(Cc3ccccc3)c2C)cc1C	88*	x	53*	0	x	27	x
COc1ccc(CCC(=O)OC(C)C(=O)c2ccc(C)cc2)cc1 (centres undefined)	-1	3	67*	0	-10	-3	x
CCOc1ccc(NC(=O)c2cccc3ccccc23)cc1	5	-318	25	-1	38	x	x
CC(C)(C)OC(=O)[C@H](Cc1ccccc1)NC(=O)c1[nH]cnc1C(=O)Nc1ccc(Cl)cc1	10	16	51*	0	120*	27	x
O=C(COC(=O)/C=C/C(=O)OCC(=O)NC12CC3CC(CC(C3)C1)C2)NC12CC3CC(CC(C3)C1)C2	-19	4	94*	0	15	40	68*
SMILES	Beta cell apopt	aSyn UTR inh	Mdm2 MdmX PPI	A1 inh	CSC inhib	Mdm2-MdmX conf	FLuc counter
Cc1cc(C)n(-c2nc3ccccc3c(=O)n2OCC#N)n1	84*	14	66*	-7	41	49*	46*
O=C(CC1C(=O)NCCN1Cc1ccccc1)NCCCOc1cccnc1 (centres undefined)	-4	-6	19	0	-5	x	x
Cc1ccc2nc(NC(=O)c3ccccc3F)sc2c1	x	-7	-143	-8	15	x	x
O=C1C(=O)N(Cc2cccs2)c2ccccc21	-10	16	13	0	3	x	x
C/C(Cl)=C\Cn1c(O)c(N=NC(N)=S)c2cc(Br)ccc21	30	70*	75*	-1	x	49*	74*
CC(C)C(=O)NC(c1cccs1)c1cc([N+](=O)[O-])c2cccnc2c1O (centres undefined)	97*	53	68*	-1	104*	70*	57*
COc1ccc(OCC(=O)Nc2ccc3c(c2)nc(CCN2CCC(C)CC2)n3C)cc1	x	14	9	1	2	x	x
COc1ccc(C2=Nn3c(nnc3-c3ccccc3)SC2)cc1OC	-6	u	33	0	16	x	x
CCOC(=O)c1ccc(NC(=O)CSc2ccc(-c3ccccn3)nn2)cc1	5	12	70*	0	3	53*	59*
CCCCNc1c(-c2ccc(Sc3ccc(OC)cc3)cc2)nc2cc(C)ccn12	12	x	80*	0	61	10	x
C=CCN(Cc1ccc(Cl)s1)C(=O)c1cc(S(=O)(=O)N2CCOCC2)ccc1F	-2	x	-12	1	x	x	x
COc1ccc(-c2cc(C(=O)N3CCCCCC3)c3ccccc3n2)cc1	x	x	3	x	x	x	x
CCCC(=O)NC(c1ccc(Cl)cc1Cl)c1ccc2cccnc2c1O (centres undefined)	94*	64*	81*	0	109*	85*	55*
NS(=O)(=O)c1cccc(NC(=O)c2ccno2)c1	-6	-4	-29	-1	-11	x	x
CCSc1ncc(/C=N/Nc2ccccc2)n1C	-9	-109	0	0	-3	x	x
Cc1cccc(OCCCC(=O)Nc2nc3ccccc3[nH]2)c1	13	-31	76*	0	84*	74*	65*
COc1ccc(CC(=O)Nc2ccc(-c3noc(COc4ccccc4C)n3)cc2)cc1	3	-38	19	0	-4	x	x
CC(C)=CCC[C@](C)(O[C@@H]1O[C@H](CO[C@@H]2O[C@H](CO)[C@@H](O)[C@H](O)[C@H]2O)[C@@H](O)[C@H](O)[C@H]1O)C1CC[C@]2(C)C1C(=O)CC1[C@@]3(C)CC[C@H](O[C@H]4O[C@@H](CO)[C@H](O)[C@@H](O)[C@@H]4O)C(C)(C)C3CC[C@]12C (some centres undefined)	3	x	-8	0	-13	x	x
Cc1ccc(NC(=O)CC2(CC(=O)O)CCCC2)c(C)c1	x	-8	5	1	x	x	x
